From PubChem BioAssay (EPA / NIEHS)
Activity calls are given as the source filed them. Rule for the calls: active = hit-call score of the fitted dose curve at least 0.9, where 1 is the maximum; inactive = score below 0.9.

How the values were obtained:
Settings in all cases: mRNA level, 48 h; actives raise or lower the signal
[1] = read-out: ABC Transporter (ABCC2), ABCC2 (gene 1244); assay: LTEA_HepaRG_ABCC2: Life Technologies and Expression Analysis (LTEA) Assay for ABC Transporter (ABCC2) using HepaRG (AID 2283464)
Outline: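 HepaRG cells were plated 48 h, switched to serum-free induction medium, then exposed in duplicate for 48 h to 8 concentrations (top 100 uM, half-log steps, 0.5% DMSO). ABCC2 mRNA was measured by qRT-PCR normalized to ACTB/GAPDH/POLR2A; bidirectional fitting versus DMSO.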

[2] = read-out: Broad substrate specificity ATP-binding cassette transporter ABCG2 (Homo sapiens) (UniProt Q9UNQ0); assay: LTEA_HepaRG_ABCG2: Life Technologies and Expression Analysis (LTEA) Assay for ABC Transporter (ABCG2) using HepaRG (AID 2283465)
Outline: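 Gene expression of ABCG2 in HepaRG liver cells is quantified by qRT-PCR following 48 h exposure across an eight-point series topping at 100 uM. Values come from bidirectional fitting relative to DMSO vehicle.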

[3] = read-out: ATP-citrate lyase (ACLY), ACLY (gene 47); assay: LTEA_HepaRG_ACLY: Life Technologies and Expression Analysis (LTEA) Assay for ATP-citrate lyase (ACLY) using HepaRG (AID 2283466)
Outline: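 ACLY expression changes in human HepaRG liver cells are quantified by qRT-PCR after 48 h exposure to test chemicals (maximum 100 uM, half-log steps). Values are fitted in both directions relative to 0.5% DMSO vehicle.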

[4] = read-out: Peroxisomal acyl-coenzyme A oxidase 1 (ACOX1) gene, ACOX1 (gene 51); assay: LTEA_HepaRG_ACOX1: Life Technologies and Expression Analysis (LTEA) Assay for Peroxisomal acyl-coenzyme A oxidase 1 (ACOX1) gene using HepaRG (AID 2283467)
Outline: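 Human HepaRG hepatic cultures, 48 h treatment with test chemicals up to 100 uM. ACOX1 expression read by qRT-PCR relative to 0.5% DMSO vehicle.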

[5] = read-out: Alkaline Phosphatase, Placental (ALPP) gene, ALPP (gene 250); assay: LTEA_HepaRG_ALPP: Life Technologies and Expression Analysis (LTEA) Assay for Alkaline Phosphatase, Placental (ALPP) gene using HepaRG (AID 2283468)
Outline: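 Differentiated human HepaRG cells were plated and cultured 48 h, then exposed in duplicate for 48 h in serum-free induction medium to eight half-log concentrations from 100 uM in 0.5% DMSO. ALPP mRNA was measured by TaqMan qRT-PCR, normalized to ACTB, GAPDH, POLR2A.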

[6] = read-out: Bcl-2 (BAD) gene, BAD (gene 572); assay: LTEA_HepaRG_BAD: Life Technologies and Expression Analysis (LTEA) Assay for Bcl-2 (BAD) gene using HepaRG (AID 2283469)
Outline: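 Activity values reflect up- or down-regulation of BAD mRNA in human HepaRG hepatic cells treated 48 h in serum-free medium, with eight-point half-log dosing capped at 100 uM and 0.5% DMSO vehicle.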

[7] = read-out: Bcl-2 (BAX) gene, BAX (gene 581); assay: LTEA_HepaRG_BAX: Life Technologies and Expression Analysis (LTEA) Assay for Bcl-2 (BAX) gene using HepaRG (AID 2283470)
Outline: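 Gene expression measured by Fluidigm qRT-PCR with three housekeeping genes for normalisation. HepaRG cells, plated 48 h beforehand, treated 48 h at up to 100 uM (8-point, half-log) in 0.5% DMSO. Bidirectional fitting versus DMSO.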

[8] = read-out: adenosine kinase (ADK) gene, ADK (gene 132); assay: LTEA_HepaRG_ADK: Life Technologies and Expression Analysis (LTEA) Assay for adenosine kinase (ADK) gene using HepaRG (AID 2283471)
Outline: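 HepaRG (human liver), 48 h chemical exposure, 8-pt half-log series, top 100 uM, 0.5% DMSO vehicle. Readout: ADK mRNA by qRT-PCR vs housekeeping genes; bidirectional curve fit relative to DMSO baseline.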

[9] = read-out: Alpha-fetoprotein (AFP) gene, AFP (gene 174); assay: LTEA_HepaRG_AFP: Life Technologies and Expression Analysis (LTEA) Assay for Alpha-fetoprotein (AFP) gene using HepaRG (AID 2283472)
Outline: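 AFP transcript measured by TaqMan qRT-PCR with three housekeeping genes for normalization, after 48 h chemical treatment of HepaRG cells (top 100 uM, half-log steps, 0.5% DMSO). Gain or loss fitted against vehicle.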

BCL2L11 (gene 10018) = assay: LTEA_HepaRG_BCL2L11: Life Technologies and Expression Analysis (LTEA) Assay for Bcl-2 (BCL2L11) gene using HepaRG (AID 2283473)
Outline: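 Differentiated human HepaRG cells in serum-free induction medium were exposed in duplicate for 48 h to eight concentrations (top 100 uM, half-log steps, 0.5% DMSO). BCL2L11 mRNA was quantified by TaqMan qRT-PCR, normalized to ACTB/GAPDH/POLR2A, bidirectional fit versus DMSO.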

[10] = read-out: Apolipoprotein A-V (APOA5) gene, APOA5 (gene 116519); assay: LTEA_HepaRG_APOA5: Life Technologies and Expression Analysis (LTEA) Assay for Apolipoprotein A-V (APOA5) gene using HepaRG (AID 2283474)
Outline: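 Differentiated human HepaRG cells were exposed in duplicate for 48 h to eight half-log concentrations from 100 uM in 0.5% DMSO. APOA5 mRNA was quantified by TaqMan qRT-PCR, normalized to ACTB, GAPDH and POLR2A, and fitted bidirectionally against DMSO.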

[11] = read-out: Apoptosis regulator Bcl-2 (Homo sapiens) (UniProt P10415); assay: LTEA_HepaRG_BCL2: Life Technologies and Expression Analysis (LTEA) Assay for Bcl-2 gene using HepaRG (AID 2283475)
Outline: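 qRT-PCR of BCL2 transcript, normalized to three housekeeping genes (ACTB, GAPDH, POLR2A), after 48 h chemical exposure of HepaRG cells; concentrations top 100 uM with half-log dilutions, 0.5% DMSO vehicle, duplicates; changes up or down fitted relative to vehicle.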

[12] = read-out: Bcl-2 (BID) gene, BID (gene 637); assay: LTEA_HepaRG_BID: Life Technologies and Expression Analysis (LTEA) Assay for Bcl-2 (BID) gene using HepaRG (AID 2283476)
Outline: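 Duplicate 48 h treatments of HepaRG cells in serum-free induction medium spanned 100 uM downward in half-log steps, 0.5% DMSO. Transcript change quantified by qRT-PCR against three housekeeping genes, fitted up or down versus DMSO.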

Caspase-3 (Homo sapiens) = Caspase-3 (Homo sapiens) (UniProt P42574); assay: LTEA_HepaRG_CASP3: Life Technologies and Expression Analysis (LTEA) Assay for cysteine-aspartic acid protease (CASP3) using HepaRG (AID 2283477)
Outline: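 Differentiated human HepaRG cells in serum-free induction medium were exposed 48 h to 8-point half-log concentrations from 100 uM (0.5% DMSO vehicle). CASP3 mRNA was measured by qRT-PCR, normalised to ACTB, GAPDH and POLR2A, with bidirectional fitting against DMSO.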

[13] = read-out: Cytochrome P450 (CYP24A1), CYP24A1 (gene 1591); assay: LTEA_HepaRG_CYP24A1: Life Technologies and Expression Analysis (LTEA) Assay for Cytochrome P450 (CYP24A1) using HepaRG (AID 2283478)
Outline: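 Differentiated HepaRG cells, pre-cultured 48 h, were exposed in duplicate for 48 h in serum-free induction medium to 8 half-log concentrations (top 100 uM, 0.5% DMSO). CYP24A1 mRNA was quantified by TaqMan qRT-PCR, normalized to ACTB/GAPDH/POLR2A, fitted bidirectionally versus DMSO.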

[14] = read-out: Cytochrome P450 (CYP1A2), CYP1A2 (gene 1544); assay: LTEA_HepaRG_CYP1A2: Life Technologies and Expression Analysis (LTEA) Assay for Cytochrome P450 (CYP1A2) using HepaRG (AID 2283479)
Outline: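 Differentiated human HepaRG cells in serum-free induction medium were exposed in duplicate for 48 h to 8-point half-log concentrations up to 100 uM in 0.5% DMSO. CYP1A2 mRNA measured by qRT-PCR, normalized to ACTB, GAPDH, POLR2A; bidirectional fit vs DMSO.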

[15] = read-out: cysteine-aspartic acid protease (CASP8), CASP8 (gene 841); assay: LTEA_HepaRG_CASP8: Life Technologies and Expression Analysis (LTEA) Assay for cysteine-aspartic acid protease (CASP8) using HepaRG (AID 2283480)
Outline: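 Concentration-response in duplicate up to 100 uM (half-log steps, 0.5% DMSO) on differentiated HepaRG cultures for 48 h. Expression change of CASP8 mRNA is determined by TaqMan qRT-PCR with housekeeping-gene normalization.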

[16] = read-out: Cytochrome P450 (CYP2B6), CYP2B6 (gene 1555); assay: LTEA_HepaRG_CYP2B6: Life Technologies and Expression Analysis (LTEA) Assay for Cytochrome P450 (CYP2B6) using HepaRG (AID 2283481)
Outline: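 Differentiated HepaRG cells, serum-free induction medium, exposed 48 h in duplicate to 8-point half-log concentrations from 100 uM in 0.5% DMSO. CYP2B6 mRNA by qRT-PCR, normalized to ACTB, GAPDH, POLR2A; bidirectional fit versus DMSO.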

CYP2C8 (gene 1558) = assay: LTEA_HepaRG_CYP2C8: Life Technologies and Expression Analysis (LTEA) Assay for CYP2C8 using HepaRG (AID 2283483)
Outline: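 This is a transcriptional endpoint in HepaRG cultures: 48 h exposure, highest concentration 100 uM. CYP2C8 mRNA is quantified by TaqMan qRT-PCR.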

[17] = read-out: Cytochrome P450 2C19 (Homo sapiens) (UniProt P33261); assay: LTEA_HepaRG_CYP2C19: Life Technologies and Expression Analysis (LTEA) Assay for CYP2C19 using HepaRG (AID 2283482)
Outline: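 Differentiated human HepaRG cells were exposed for 48 h in serum-free induction medium to 8 concentrations (top 100 uM, half-log steps, 0.5% DMSO). CYP2C19 mRNA was measured by qRT-PCR, normalized to ACTB/GAPDH/POLR2A, and fitted bidirectionally against DMSO.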

Measured: AC50

Chain of Apoptosis regulator Bcl-2 (Homo sapiens) (P10415 whole entry, looked up): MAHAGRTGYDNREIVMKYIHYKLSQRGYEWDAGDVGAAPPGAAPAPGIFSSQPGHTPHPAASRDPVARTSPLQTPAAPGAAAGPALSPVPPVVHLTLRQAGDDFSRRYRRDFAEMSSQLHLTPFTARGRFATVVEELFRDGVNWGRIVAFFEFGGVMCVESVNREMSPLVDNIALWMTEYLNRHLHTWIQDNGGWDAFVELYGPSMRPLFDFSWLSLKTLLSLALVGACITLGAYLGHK
Chain of Cytochrome P450 2C19 (Homo sapiens) (P33261 whole entry, looked up): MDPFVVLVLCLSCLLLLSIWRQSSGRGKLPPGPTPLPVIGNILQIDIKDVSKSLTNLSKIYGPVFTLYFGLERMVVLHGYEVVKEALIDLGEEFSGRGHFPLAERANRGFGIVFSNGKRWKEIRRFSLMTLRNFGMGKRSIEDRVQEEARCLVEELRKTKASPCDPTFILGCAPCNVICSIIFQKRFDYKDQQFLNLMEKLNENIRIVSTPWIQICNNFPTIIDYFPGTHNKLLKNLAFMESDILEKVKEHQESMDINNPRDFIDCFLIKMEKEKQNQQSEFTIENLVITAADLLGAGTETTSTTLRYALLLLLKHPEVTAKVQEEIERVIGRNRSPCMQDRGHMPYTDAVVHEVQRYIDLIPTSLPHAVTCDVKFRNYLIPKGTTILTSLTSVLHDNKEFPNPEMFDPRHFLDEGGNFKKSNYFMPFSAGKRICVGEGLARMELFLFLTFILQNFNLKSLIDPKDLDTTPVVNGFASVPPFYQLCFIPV
Chain of Caspase-3 (Homo sapiens) (P42574 whole entry, looked up): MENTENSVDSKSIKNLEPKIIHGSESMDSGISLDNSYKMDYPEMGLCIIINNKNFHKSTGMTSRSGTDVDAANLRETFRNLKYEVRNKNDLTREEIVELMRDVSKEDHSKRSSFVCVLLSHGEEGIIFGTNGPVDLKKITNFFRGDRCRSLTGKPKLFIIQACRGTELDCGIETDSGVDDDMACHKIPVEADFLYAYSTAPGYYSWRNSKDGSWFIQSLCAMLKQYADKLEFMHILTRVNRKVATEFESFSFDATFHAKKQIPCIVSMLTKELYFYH
Chain of Broad substrate specificity ATP-binding cassette transporter ABCG2 (Homo sapiens) (Q9UNQ0 whole entry, looked up): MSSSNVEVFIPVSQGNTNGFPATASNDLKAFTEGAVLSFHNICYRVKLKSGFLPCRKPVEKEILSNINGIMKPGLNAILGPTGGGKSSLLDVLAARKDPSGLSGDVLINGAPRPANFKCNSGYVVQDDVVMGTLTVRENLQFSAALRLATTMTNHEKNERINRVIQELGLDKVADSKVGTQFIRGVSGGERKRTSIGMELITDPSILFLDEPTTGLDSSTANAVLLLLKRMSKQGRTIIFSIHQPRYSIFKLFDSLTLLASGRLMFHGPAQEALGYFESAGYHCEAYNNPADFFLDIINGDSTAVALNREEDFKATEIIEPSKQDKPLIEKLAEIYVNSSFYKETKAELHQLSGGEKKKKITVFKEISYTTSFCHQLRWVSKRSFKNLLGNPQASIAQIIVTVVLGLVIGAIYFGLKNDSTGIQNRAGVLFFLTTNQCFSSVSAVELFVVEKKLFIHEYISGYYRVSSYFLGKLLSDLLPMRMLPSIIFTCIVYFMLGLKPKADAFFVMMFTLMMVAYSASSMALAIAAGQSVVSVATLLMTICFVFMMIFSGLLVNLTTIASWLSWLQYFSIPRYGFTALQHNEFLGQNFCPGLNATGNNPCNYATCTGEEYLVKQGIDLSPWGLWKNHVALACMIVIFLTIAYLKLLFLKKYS

OC[C@H]1O[C@@](CO)(O[C@H]2O[C@H](CO)[C@@H](O)[C@H](O)[C@H]2O)[C@@H](O)[C@@H]1O
not listed: [17]
inactive: all other assays above

CCCOc1ccc(S(=O)(=O)N2CCN(CC)CC2)cc1-c1nc2c(CC)n(Cc3ccccn3)nc2c(=O)[nH]1
active: [1] 5.49 µM | [3] 80.2 µM | [5] 50 µM | [9] 26.9 µM | [14] 79.4 µM | [16] 5.14 µM | [17] 18.2 µM | CYP2C8 (gene 1558) 3.5 µM
not listed: [11]
inactive: all other assays above

Nc1ccn([C@@H]2O[C@H](CO)[C@@H](O)[C@@H]2O)c(=O)n1
not listed: [17]
inactive: all other assays above

C[C@@H](Oc1ccc(CNC(=O)c2cccnc2Oc2ccc3c(c2)OCO3)c(F)c1)C(=O)O
not listed: [17]
inactive: all other assays above

CCCCC(CC)C(=O)OCCOCCOCCOC(=O)C(CC)CCCC (centres undefined)
not listed: [17]
inactive: all other assays above

CCCCCCCC1CCC(=O)O1 (centres undefined)
not listed: [13] | [14] | [16] | CYP2C8 (gene 1558) | [17]
inactive: all other assays above

CCCCCOC(C)=O
not listed: [11]
inactive: all other assays above

COS(C)(=O)=O
inactive: all assays above

COCc1nnc(-c2ccc[n+]([O-])c2)n1-c1c(Cl)c(Cl)cc2[nH]c(=O)c(=O)[nH]c12
active: [16] 14.6 µM
not listed: [17]
inactive: all other assays above

CCc1cccc(CC)c1N
active: [14] 50 µM | [16] 6.35 µM
not listed: [17]
inactive: all other assays above

O=c1[nH]cnc2c1ncn2[C@H]1CC[C@@H](CO)O1
inactive: all assays above

OCCOCCOCCO
not listed: [11]
inactive: all other assays above

C=CCc1cc(S(=O)(=O)c2ccc(O)c(CC=C)c2)ccc1O
active: [1] 50 µM | [4] 79.8 µM | [5] 50 µM | [9] 79.1 µM | [10] 89 µM | [14] 8.77 µM | [16] 80.6 µM | CYP2C8 (gene 1558) 97.2 µM
not listed: [17]
inactive: all other assays above

C=CN1CCCC1=O
not listed: [17]
inactive: all other assays above
